{"source": "PubChem BioAssay (EPA / NIEHS)", "note": "“And” between values parts separate entries of the source, which are not always exact repeats. Identical values can stand only once. Some structures have more than one record in an assay (separate samples or runs), and their calls can disagree. The source made the active and inactive calls. The calls were made as follows: active = hit-call score of the fitted dose curve at least 0.9, where 1 is the maximum; inactive = score below 0.9."}
{"assay": "ATG_CMV_CIS: Attagene CIS-FACTORIAL HepG2 Assay for human CMV (Internal Marker) (AID 2282928);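 also: endpoint acts as a background internal control marker rather than a target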", "conditions": "HepG2 CMV promoter reporter, transcription factor profiling; actives raise or lower the signal", "method_in_brief": "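After transient transfection of HepG2 with reporter transcription units driven by cis-regulatory promoters, cells receive test chemical for 24 h. Labeled reporter amplicons, digested with HpaI, are sized and quantified by capillary electrophoresis against DMSO.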"}
{"smiles": "C[C@]12CCC(=O)C=C1CC[C@@H]1[C@@H]2CC[C@]2(C)C(=O)CC[C@@H]12", "outcome": "inactive"}
{"smiles": "O=S(=O)(O)C(F)(F)C(F)(F)C(F)(F)C(F)(F)C(F)(F)C(F)(F)F", "outcome": "inactive"}
{"smiles": "CCOP(=S)(OCC)SCSC(C)(C)C", "outcome": "inactive"}
{"smiles": "O=C(NC(=O)c1cc(F)c(F)cc1Cl)Nc1cc(F)ccc1N1CCC(C(=O)O)CC1", "outcome": "inactive"}
{"smiles": "CC(c1ccc(O)cc1)(c1ccc(O)cc1)c1ccc(O)cc1", "AC50": "20.2 µM (active)"}
{"smiles": "ClC1=C(Cl)[C@]2(Cl)[C@@H]3[C@@H](Cl)[C@H]4O[C@H]4[C@@H]3C1(Cl)C2(Cl)Cl", "AC50": "33.7 µM (active)"}
{"smiles": "Cc1ccccc1[N+](=O)[O-]", "outcome": "inactive"}
{"smiles": "ClC1=C(Cl)[C@]2(Cl)[C@@H]3[C@H]4C[C@H]([C@@H]5O[C@H]45)[C@@H]3[C@@]1(Cl)C2(Cl)Cl", "outcome": "inactive"}
{"smiles": "Oc1c(Cl)c(Cl)c(Cl)c(Cl)c1Cl", "AC50": "28.7 µM (active) and 8.37 µM (active) and 39.7 µM (active)"}
{"smiles": "CCCCCCCCCc1ccc(O)cc1", "outcome": "inactive"}
{"smiles": "O=S(=O)(O)C(F)(F)C(F)(F)C(F)(F)C(F)(F)F", "outcome": "inactive"}
{"smiles": "Cc1cc(-c2ccc(N)c(C)c2)ccc1N", "AC50": "60.2 µM (active)", "outcome": "inactive"}
{"smiles": "CC#Cc1cc(C)nc(Nc2ccccc2)n1", "outcome": "inactive"}
{"smiles": "O=C(O)C(F)(F)C(F)(F)C(F)(F)C(F)(F)C(F)(F)C(F)(F)C(F)(F)C(F)(F)F", "AC50": "62.9 µM (active) and 267 µM (active)", "outcome": "inactive"}
{"smiles": "O=C(O)C(F)(F)C(F)(F)C(F)(F)C(F)(F)C(F)(F)C(F)(F)C(F)(F)C(F)(F)C(F)(F)F", "AC50": "86.6 µM (active)", "outcome": "inactive"}
